Bioassay records from PubChem.
KCNK9 inh – blocks the human KCNK9 two-pore domain potassium channel | HEK293 KCNK9, FluxOR thallium flux fluorescence; stronger effect = lower value | B-score at 10 µM | Q9NPC2 | 1.2% of 310,000 active;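 active = ratio B-score over 3 SD below the library mean, with starting fluorescence within 5 SD of its mean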;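 note: negative B-score means less thallium flux so channel inhibition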
KCNK3 block – human KCNK3 channel inhibition, primary screen | 0.84% of 340,000 active | O14649 | B-score at 10 µM | CHO-KCNK3 thallium flux, FluxOR fluorescence; stronger effect = lower value | AID 602410;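 active = B-score under library mean minus 4 SD, starting fluorescence ratio at most library mean plus 5 SD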;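 note: more negative B-score means stronger inhibition of thallium flux through KCNK3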
Target sequence (O14649 whole entry, looked up): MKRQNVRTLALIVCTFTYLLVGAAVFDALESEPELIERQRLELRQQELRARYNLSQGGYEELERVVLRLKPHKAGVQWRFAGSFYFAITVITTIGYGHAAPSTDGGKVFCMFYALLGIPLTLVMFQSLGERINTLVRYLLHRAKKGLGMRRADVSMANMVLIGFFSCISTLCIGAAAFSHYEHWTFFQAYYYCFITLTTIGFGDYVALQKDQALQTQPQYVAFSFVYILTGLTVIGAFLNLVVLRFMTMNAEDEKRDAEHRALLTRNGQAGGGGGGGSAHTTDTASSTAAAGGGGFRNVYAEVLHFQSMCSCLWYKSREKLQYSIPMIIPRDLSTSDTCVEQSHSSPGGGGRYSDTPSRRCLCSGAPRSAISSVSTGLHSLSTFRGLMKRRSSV
Kir21 inh – Kir2.1 (mouse) channel inhibition; P35561; AID 1672; HEK293-Kir2.1, FluxOR thallium flux fluorescence; stronger effect = lower value; 0.85% of 310,000 active; B-score at 10 µM;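 active = fluorescence ratio B-score at or below minus 3 SD of library scores, with starting-brightness B-score within 2 SD, cut at about -4.2 in these data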;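 note: channel flux triggered by added potassium and thallium sulfate stimulus; B-score of peak minus minimum fluorescence over baseline after thallium stimulus; more negative B-score means stronger Kir2.1 block with less thallium influx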
ANO1 block – inhibitors of mouse TMEM16A calcium-activated chloride channel; HEK293 TMEM16A/YFP iodide influx fluorescence, ionomycin; normalized B-score (activity score, 25-100; higher = stronger inhibition) at 10 µM; AID 588511; 1.2% of 310,000 active;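 active = ratio plate-corrected score three or more library SD toward inhibition, starting fluorescence score within five deviations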;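 note: score derived from kinetic fluorescence span divided by baseline fluorescence per well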
ANO1 activ – activates or potentiates the mouse TMEM16A chloride channel; HEK293 TMEM16A/YFP-H148Q/I152L, iodide quench fluorescence; stronger effect = lower value; B-score at 10 µM; AID 623877; Q8BHY3; 0.3% of 340,000 active;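 active = fluorescence-ratio B-score plate-corrected deviation score at least 3 library SD below zero, with starting fluorescence score within 5 deviations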;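 note: channel opened by trigger with iodide after compound preincubation; score built on the fluorescence ratio of max minus min over baseline; more negative score means more quench and so TMEM16A activation or potentiation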
The depositor's hits bear a star; i = inactive; x = not tested or not shown. An excerpt weighted towards active compounds, which were near 3.5% of everything screened.

SMILES | KCNK9 inh | KCNK3 block | Kir21 inh | ANO1 block | ANO1 activ
Cc1cc(C(=O)OCC(=O)NC(=O)c2cccn2C)c2ccccc2n1 | i | i | -0.23 | i | i
CCOC(=O)N1CCN(c2ccc(C(=O)c3cccc(F)c3)cc2)CC1 | i | i | 0.57 | 25* | i
CC[C@H](C)[C@H]1O[C@]2(CC[C@@H]1C)C[C@@H]1C[C@@H](CC=C(C)[C@@H](O[C@H]3C[C@H](OC)[C@@H](O[C@H]4C[C@H](OC)[C@@H](O)[C@H](C)O4)[C@H](C)O3)[C@@H](C)C=CC=C3CO[C@@H]4[C@H](O)C(C)=C[C@@H](C(=O)O1)[C@]34O)O2 | x | i | x | 25* | i
O=C(Nc1ccccc1)n1cc(-c2ccccn2)c(N2CCOCC2)n1 | i | i | 0.54 | i | i
CCCCNc1c(-c2ccc(SC(C)CC)cc2)nc2ccccn12 (configuration not stated) | -7.76* | i | -1.3 | 100* | i
COc1cccc(-n2sc3c(c2=S)-c2cc(OC)ccc2NC3(C)C)c1 | i | i | -0.08 | i | i
COc1ccccc1/C=N/NC(=S)NCc1ccco1 | i | i | 1.12 | i | i
Cc1ccc(C(=O)c2c(C)oc3c2C(=O)C(=O)c2ccccc2-3)cc1 | i | i | 1.47 | 25* | -17.9*
Oc1ccc(/C=N/N(Cc2ccccc2)c2ccccc2)c(O)c1O | i | i | 0.46 | x | i
Cc1ccc(N(Cc2ccccc2)C(=O)c2cccc(S(=O)(=O)N3CCOCC3)c2)cc1 | i | i | -0.01 | i | i
CC1(C)Nc2ccc(O)cc2-c2c1ssc2=S | i | i | -11.6* | i | i
COc1ccc(-c2csc(NC(C)c3nc4cc(C(F)(F)F)ccc4n3CCOCCO)n2)cc1 (configuration not stated) | i | i | -0.14 | 25* | i
CCOc1cc(CNCCCN2CCOCC2)cc(Br)c1OCc1ccccc1Cl | i | i | -6.28* | i | i
CN1CCN(c2nc(C(N)=O)cc(-c3ccccc3)n2)CC1 | i | i | -0.37 | i | i
O=Cc1ccc(OCC(=O)NC(=O)NC2CCCCC2)cc1 | i | i | 2.91 | i | i
COc1ccc(NC(=O)c2ccccc2NC(=O)c2ccccc2C(=O)O)c(OC)c1 | i | i | -0.3 | i | i
Cc1ccc(C(C#N)c2ccc3c(C(F)(F)F)cc(C(F)(F)F)nc3n2)cc1 (configuration not stated) | i | i | 0.57 | 100* | i
Cc1ccc(C(=O)Oc2cccc(NC(=O)c3ccco3)c2)cc1S(=O)(=O)N1CCC(C)CC1 | i | i | -0.88 | i | i
Cc1cccc(CCNS(=O)(=O)c2ccc3c(c2)NC(=O)C(C)S3)c1 (configuration not stated) | i | i | -0.16 | i | i
COC(=O)[C@H](CC(C)C)NCc1cccc(CN[C@@H](CC(C)C)C(=O)OC)c1 | i | i | -4.28* | i | i
O=C(NCCCN=C1NS(=O)(=O)c2ccccc21)c1ccc(Cl)cc1 | i | i | 1.93 | i | i
CC(=O)Nc1ccc(C=NNc2ccc([N+](=O)[O-])cc2S(=O)(=O)Nc2ccccc2C(=O)O)cc1 | x | i | x | x | i
COc1ccc(S(=O)(=O)n2nc(OCc3cccs3)cc2N)cc1 | i | i | 1.12 | i | i
CCOc1cc(/C=C2\COc3ccccc3C2=O)ccc1OCC(=O)N(C)C | i | i | -4.35* | i | i
COC(=O)C1=C(C)N(Cc2ccccc2)C(=NCc2cccc(C(F)(F)F)c2)N[C@H]1c1cccc(F)c1 | i | i | -5.58* | i | i
SMILES | KCNK9 inh | KCNK3 block | Kir21 inh | ANO1 block | ANO1 activ
CC[C@@H](C)[C@H](CN[C@H](CNC)C(C)C)NC[C@@H](C)c1ccc(CC(C)C)cc1 | i | i | -8.85* | i | i
COc1ccc(C(C)=O)cc1COC(=O)C1CCN(C(=O)c2ccc(Cl)cc2)CC1 | x | i | x | x | i
CCOC(=O)N1CCC(N2CCN(C3CCCC3)C(CCO)C2)CC1 (configuration not stated) | i | i | 1.43 | i | i
O=C(Cn1nc(C(=O)O)c2ccccc2c1=O)Nc1cccc(S(=O)(=O)N2CCCC2)c1 | x | i | x | x | i
Cn1c(SCC(=O)N2CCCc3ccccc32)nc2cccnc21 | i | i | -0.98 | i | i
O=C(Nc1nc2n(n1)C(c1ccc(Cl)cc1)CC(c1ccc(Cl)cc1)N2)c1ccco1 (configuration not stated) | -7.68* | x | -0.04 | i | x
